Assay outcomes from PubChem.
RAD54 inh: blocks human RAD54 Holliday junction branch migration. FAM/BHQ fluorescence. actives 0.14% (n = 360,000). Q92698. inhibition, % at 10.4 µM;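 active = mean normalized replicate activity at least 40 and at least half of replicates scoring 40 or more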;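 also: inhibitors cause a drop in the FAM fluorescence signal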
RAD52 anneal inh: inhibitors of human RAD52 DNA annealing. P43351. recombinant RAD52 DNA annealing, FRET fluorescence. inhibition, % at 18.7 µM. actives 0.46% (n = 360,000). AID 651710;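 active = every replicate showing at least 50% inhibition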
Target sequence (P43351 whole entry, looked up): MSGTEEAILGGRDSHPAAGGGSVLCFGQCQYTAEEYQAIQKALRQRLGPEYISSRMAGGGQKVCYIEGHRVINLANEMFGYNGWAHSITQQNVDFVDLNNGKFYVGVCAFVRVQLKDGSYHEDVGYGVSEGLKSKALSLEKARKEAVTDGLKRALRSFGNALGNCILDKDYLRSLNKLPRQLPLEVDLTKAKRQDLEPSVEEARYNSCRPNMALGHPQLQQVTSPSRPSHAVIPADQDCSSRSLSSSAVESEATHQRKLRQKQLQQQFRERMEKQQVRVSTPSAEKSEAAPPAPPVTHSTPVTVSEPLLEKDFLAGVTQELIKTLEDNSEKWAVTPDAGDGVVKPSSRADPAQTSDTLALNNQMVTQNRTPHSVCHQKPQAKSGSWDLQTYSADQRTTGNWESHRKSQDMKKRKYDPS
Glyco luc inh: N-linked glycosylation inhibition; actives 0.23% (n = 360,000); reporter increase, % at 12.5 µM; AID 588692; D54 ERlucT glycosylation luciferase reporter, 24 h; percent of 100 nM tunicamycin response;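 active = mean luciferase reporter signal, scaled so untreated is 0 and the glycosylation-blocking control 100, at or above a set limit in every replicate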;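 also: luciferase carries N-glycosylation sites so blocking glycosylation raises the light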
miR-122 sensor: inhibitors of miR-122 in Huh7 cells; Huh7 miR-122 Renilla luciferase sensor, 48 h; neutral wells = 0, positive control = 100; activation (reporter increase), % at 12.5 µM; actives 0.3% (n = 340,000); AID 602342;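 active = mean replicate activation score at least 90 and every replicate individually at or above 90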;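 also: higher luciferase means less miR-122 activity so hits act as miR-122 inhibitors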
CendR NRP1 mod: modulators of CendR peptide binding to human neuropilin-1. O14786. FAM-RPARPAR peptide binding to NRP-1, fluorescence polarization. inhibition, % at 25 µM. actives 0.85% (n = 360,000). AID 602438;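 active = inhibition or corrected inhibition above about 18%, plus a signal ratio from 0.5 to 1.5, limit read from the data, passing the limit was not always enough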
FID counter: displaces DNA intercalator in HCV helicase counter-screen; DNA fluorescent intercalator displacement, fluorescence; inhibition, % at 7.9 µM; actives 0.17% (n = 290,000); AID 1845; in the data active = inhibition above about 37%;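 also: higher means more ethidium bromide displaced from hairpin DNA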
Large screens that a line does not name were inactive. Only some compounds are listed: those with a hit (about 1.5% of all), similar ones and a draw of the others.

CC(NNC(=S)N1CCN(c2ccccn2)CC1)c1nccc2ccccc12 (configuration not stated)	CendR NRP1 mod 24 (no result: RAD54 inh, FID counter)
NC(=O)CC(NC(=O)Cc1ccc(Cl)cc1)c1ccc(NCCN2CCOCC2)c([N+](=O)[O-])c1 (configuration not stated)	none (no result: miR-122 sensor)
O=C(C[C@@H]1CC[C@@H]2[C@H](COC[C@@H](O)CN2S(=O)(=O)c2ccc(F)cc2)O1)NCC1CCCCC1	RAD52 anneal inh 71 (no result: Glyco luc inh, CendR NRP1 mod, FID counter)
CC[C@@H](C)[C@@H](C(=O)N1CCN(C(=O)OC(C)(C)C)CC1)n1cc(CCCN=C(NC(=O)OC(C)(C)C)NC(=O)OC(C)(C)C)nn1	CendR NRP1 mod 26
O=C(C1CCC1)N1CC2(C1)[C@H](c1ccccc1)[C@H](CO)N2Cc1cccnc1	none (no result: RAD54 inh, Glyco luc inh, miR-122 sensor, CendR NRP1 mod, FID counter)
Cc1[nH]c(=O)c(C#N)c(C)c1Cl	CendR NRP1 mod 26 (no result: RAD54 inh, miR-122 sensor)
C[C@@H]1CN([C@H](C)CO)C(=O)c2cc(-c3cccnc3)cnc2O[C@H]1CN(C)C(=O)Cc1cccnc1	none (no result: Glyco luc inh, CendR NRP1 mod, FID counter)
Cn1cc(S(=O)(=O)N2CCOCC2)cc1C(=O)O	CendR NRP1 mod 31 (no result: FID counter)
COc1ccc(Cn2c(C3CC3)nc3ccc(NC(C)=O)cc3c2=O)cc1	none (no result: RAD52 anneal inh)
CCCn1nc(C(=O)Nc2cc(OCC)c(N3CCOCC3)cc2OCC)c2ccccc2c1=O	CendR NRP1 mod 22.5 (no result: FID counter)
COc1ccc(Br)cc1CNC(=O)Nc1cccs1	miR-122 sensor 106.1 (no result: RAD52 anneal inh)
CCNC(=O)C[C@@H]1CC[C@H]2[C@@H](COC[C@@H](O)CN2C(=O)Nc2ccc3c(c2)OCO3)O1	none (no result: Glyco luc inh, CendR NRP1 mod, FID counter)
Cc1ccc(NS(=O)(=O)c2ccc3c(c2)N(C)CCO3)cc1	none (no result: miR-122 sensor)
O=C(C[C@H]1C/C=C\C[C@@H](Cc2ccc(F)cc2)C(=O)O[C@H](c2ccccc2)CNC1=O)NCCO	CendR NRP1 mod 18 (no result: miR-122 sensor, FID counter)
O=C(C[C@H]1CC[C@@H]2[C@H](COC[C@@H](O)CN2S(=O)(=O)c2ccc(F)cc2)O1)NCC1CCCCC1	RAD52 anneal inh 89 (no result: Glyco luc inh, CendR NRP1 mod, FID counter)
CCOc1ccc(NC(=O)C2CCC(N3C(=O)C4CC=CCC4C3=O)CC2)cc1 (configuration not stated)	CendR NRP1 mod 29 (no result: miR-122 sensor)
C[C@@H]1CCCCO[C@@H](CN(C)C(=O)NC2CCCCC2)[C@H](C)CN([C@H](C)CO)C(=O)c2cc(NS(C)(=O)=O)ccc2O1	none (no result: RAD52 anneal inh, Glyco luc inh, CendR NRP1 mod, FID counter)
Cc1noc(C)c1NC(=O)N(C)C[C@@H]1Oc2cc(C#CCN(C)C)ccc2S(=O)(=O)N([C@@H](C)CO)C[C@H]1C	none (no result: Glyco luc inh, CendR NRP1 mod, FID counter)
O=C1CCCc2c1cc(C(=O)NC1CCSC1=O)c(=O)n2-c1ccccc1 (configuration not stated)	CendR NRP1 mod 30 (no result: RAD52 anneal inh)
CO[C@@H]1CN(C)C(=O)c2cc(NC(=O)NC(C)C)ccc2OC[C@@H](C)N(Cc2cncnc2)C[C@@H]1C	none (no result: RAD52 anneal inh, Glyco luc inh, CendR NRP1 mod, FID counter)
COc1ccc(NC(=O)Nc2ccc3c(c2)C(=O)N([C@@H](C)CO)C[C@H](C)[C@H](CN(C)Cc2ccccc2)OCCCC[C@@H](C)O3)cc1	RAD52 anneal inh 60 (no result: Glyco luc inh, CendR NRP1 mod, FID counter)
COc1ccc(CNCc2ccco2)cc1OCc1ccccc1	none (no result: RAD52 anneal inh)
O=C(Nc1ccc(F)cc1)N[C@H]1CC[C@H](CCNC(=O)c2ccccc2F)O[C@@H]1CO	none (no result: RAD54 inh, Glyco luc inh, miR-122 sensor, CendR NRP1 mod, FID counter)
C#CCOCCOCCOCCNc1nc(N2CCN(C(=O)[C@H](CCC(=O)O)n3cc(C(N)CO)nn3)CC2)nc(N2CCN(C(=O)[C@H](Cc3cc4ccccc4[nH]3)n3cc(C(N)[C@H](C)CC)nn3)CC2)n1 (some centres not stated)	none (no result: RAD52 anneal inh)
FC(F)(F)c1nnc2c(Sc3ccccc3)nc3ccc(Cl)cc3n12	miR-122 sensor 307 (no result: RAD52 anneal inh)
Cc1ccc(S(=O)(=O)NCc2ccncc2)cc1C	CendR NRP1 mod 21.9 (no result: RAD54 inh)
Cc1nn(Cc2c(Cl)cccc2Cl)c(C)c1NC(=O)c1cc(C(C)C)on1	Glyco luc inh 64
CCOCCOC(=O)c1[nH]c2c(c1C)C(=O)CC(c1ccccc1)C2 (configuration not stated)	none
CC(O)[C@H]1CC[C@H]2[C@@H]3CC[C@H]4C[C@@H](O)CC[C@]4(C)[C@H]3C(=O)C[C@]12C (some centres not stated)	CendR NRP1 mod 26 (no result: FID counter)
Cc1nc(SCC(=O)Nc2c(C)n(C)n(-c3ccccc3)c2=O)nc(C)c1C	none (no result: RAD54 inh, RAD52 anneal inh)
CCCCC(=O)N/N=C/c1sccc1C	none
FC(F)(F)c1nc2ccccc2n2c(-c3ccc(Cl)cc3Cl)nnc12	none (no result: RAD52 anneal inh)
COc1cccc(NC(=O)N[C@H]2CC[C@H](CC(=O)N3CCCCC3)O[C@H]2CO)c1	none (no result: Glyco luc inh, miR-122 sensor, CendR NRP1 mod, FID counter)
COC(=O)c1c(N)n(CCCN2CCOCC2)c2nc3ccccc3nc12	RAD54 inh 79 (no result: RAD52 anneal inh)
Cc1ccc(S(=O)(=O)Nc2ccc3c(c2)CC(=O)N([C@@H](C)CO)C[C@@H](C)[C@@H](CN(C)S(=O)(=O)c2ccc(C)cc2)O3)cc1	none (no result: Glyco luc inh, CendR NRP1 mod, FID counter)
COc1ccc(CCNC(=O)c2nnn(CC(=O)Nc3ccccc3C)c2N)cc1OC	CendR NRP1 mod 28 (no result: RAD52 anneal inh)
COc1cc(CN2CC3(CCN(S(=O)(=O)c4cccs4)CC3)c3c(n(C)c4cc(OC)ccc34)[C@H]2CO)cc(OC)c1	none (no result: RAD54 inh, Glyco luc inh, miR-122 sensor, CendR NRP1 mod, FID counter)
C[C@H](CO)N1C[C@H](C)[C@H](CN(C)CC2CC2)Oc2c(NC(=O)Nc3ccccc3)cccc2C1=O	none (no result: Glyco luc inh, CendR NRP1 mod, FID counter)
